Data taken from PubChem BioAssay (NCI).
The panel holds about 83,000 compounds, 20% with a hit somewhere; the sample as a whole holds those more often.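 Cells were grown in 96-well plates and exposed to the test compound at a single concentration for 48 hours; results are reported as percent growth, with values below 10 considered active.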 Calls of active or inactive are those of the source.

Tests used:
Experiment in all cases: NCI-60 one-dose screen, 48 h (100 = growth as untreated, 0 = no growth, -100 = all killed)
Conditions in all cases: 10 µM unless noted
T-47D breast = tested on: T-47D breast
BT-549 breast = tested on: BT-549 breast
MDA-MB-435 melanoma = tested on: MDA-MB-435 melanoma
SW-620 colon = tested on: SW-620 colon
MCF7 breast = tested on: MCF7 breast
HCT-116 colon = tested on: HCT-116 colon
HCC-2998 colon = tested on: HCC-2998 colon
KM12 colon = tested on: KM12 colon

Measured: growth

CCCCCCCC(=O)Nc1nc2[nH]c(CN3CCN(Cc4cccc(I)c4)CC3)c(CN3CCN(Cc4cccc(I)c4)CC3)c2c(=O)[nH]1
active: T-47D breast -62% | BT-549 breast -4.02% | MDA-MB-435 melanoma -75.8% | SW-620 colon -73.7% | MCF7 breast -93.6% | HCT-116 colon -100% | HCC-2998 colon -94.6% | KM12 colon -80.5%

Nc1cc(N)c2cccnc2c1O
active: MDA-MB-435 melanoma -83.9%
inactive: T-47D breast 93.4% | BT-549 breast 90.3% | SW-620 colon 60% | MCF7 breast 46.3% | HCT-116 colon 51.7% | HCC-2998 colon 77.1% | KM12 colon 81.6%

C(=C\c1n(Cc2ccc3ccccc3c2)c(-c2ccccc2)c(-c2ccccc2)[n+]1Cc1ccc2ccccc2c1)/c1ccccc1
active: T-47D breast -74.8% | BT-549 breast -83.2% | MDA-MB-435 melanoma -92% | SW-620 colon -86.9% | MCF7 breast -64.1% | HCT-116 colon -80.9% | HCC-2998 colon -91.4% | KM12 colon -83.5%

Cc1ccc(C(c2c(O)c3cc(Br)ccc3[nH]c2=O)c2c(O)c3cc(Br)ccc3[nH]c2=O)cc1
inactive: T-47D breast 71.6% | BT-549 breast 87.4% | MDA-MB-435 melanoma 86.3% | SW-620 colon 102% | MCF7 breast 80.2% | HCT-116 colon 82.4% | HCC-2998 colon 94.4% | KM12 colon 88.2%

COc1cc2nc(-c3ccc(-c4nn[nH]n4)cc3)[nH]c(=O)c2cc1OC
inactive: T-47D breast 102% | BT-549 breast 251% | MDA-MB-435 melanoma 105% | SW-620 colon 107% | MCF7 breast 98.9% | HCT-116 colon 104% | HCC-2998 colon 114% | KM12 colon 126%

O=C(OCc1nc2nc(Cl)nc(N3CCOCC3)c2[nH]1)n1ccnc1
active: T-47D breast -49.2% | BT-549 breast 9.52% | MDA-MB-435 melanoma -55.1% | SW-620 colon -59.1% | MCF7 breast 4.72% | HCT-116 colon -82.4%
inactive: HCC-2998 colon 65.3% | KM12 colon 13.7%

CC(=O)[C@@H]1CC[C@]2(C(=O)n3ccnc3)CC[C@]3(C)[C@H](CC[C@@H]4[C@@]5(C)Cc6c([nH]c7ccccc67)C(C)(C)[C@@H]5CC[C@]43C)[C@@H]12
inactive: T-47D breast 78% | BT-549 breast 99.1% | MDA-MB-435 melanoma 101% | SW-620 colon 90.8% | MCF7 breast 71.9% | HCT-116 colon 83.9% | HCC-2998 colon 109% | KM12 colon 84.2%

COc1ccc(Cn2nc(-c3cc(OC)c(OC)c(OC)c3)c3c2CCc2cnoc2-3)cc1OC
inactive: T-47D breast 65.8% | BT-549 breast 61.1% | SW-620 colon 48% | MCF7 breast 29.8% | HCT-116 colon 46.6% | HCC-2998 colon 70.5% | KM12 colon 54%
active: MDA-MB-435 melanoma -7.19%

COc1cc(C2CC(c3cccc(Nc4ccncc4)c3)=NN2c2ccc(Cl)cc2)cc(OC)c1OC (stereo not drawn)
inactive: T-47D breast 71.3% | BT-549 breast 107% | HCT-116 colon 105%
active: MDA-MB-435 melanoma -88.3% | SW-620 colon -66.6% | MCF7 breast -36.1% | HCC-2998 colon -36.2% | KM12 colon -74.5%

COc1ccccc1/C=N/NC1=NC2C(N1)N(C)C(=O)N2C (stereo not drawn)
inactive: T-47D breast 101% | BT-549 breast 101% | MDA-MB-435 melanoma 103% | SW-620 colon 99.3% | MCF7 breast 99.7% | HCT-116 colon 107% | HCC-2998 colon 101% | KM12 colon 105%

Fc1ccc(C2CC(c3cccc(Nc4ccncc4)c3)=NN2c2ccc(Cl)cc2)cc1 (stereo not drawn)
active: MDA-MB-435 melanoma -6.55% | SW-620 colon -74% | MCF7 breast 6.6%
inactive: T-47D breast 80.9% | BT-549 breast 105% | HCT-116 colon 101% | HCC-2998 colon 16.7% | KM12 colon 19.5%

CC(=O)N1N=C(c2cccc(Nc3ccncc3)c2)CC1c1ccc2c(c1)OCO2 (stereo not drawn)
active: BT-549 breast -44.5% | HCT-116 colon -52.3%
inactive: T-47D breast 74.1% | MDA-MB-435 melanoma 35.1% | SW-620 colon 86.2% | MCF7 breast 71.4% | HCC-2998 colon 94.2% | KM12 colon 88.2%

O=C1CCCN1c1cccc2cccnc12
inactive: T-47D breast 97.5% | BT-549 breast 109% | MDA-MB-435 melanoma 100% | SW-620 colon 101% | MCF7 breast 93.3% | HCT-116 colon 102% | HCC-2998 colon 86.7% | KM12 colon 102%

COc1cccc(/C=C2\COc3ccc(-c4ccccc4)cc3C2=O)c1
active: T-47D breast -6.21% | MDA-MB-435 melanoma -25.8% | SW-620 colon -55.6% | MCF7 breast -3.38% | HCT-116 colon -23.8% | KM12 colon -37.3%
inactive: BT-549 breast 13.1% | HCC-2998 colon 19.4%

O=C(Nc1ccc(Nc2ncccn2)cc1)NC1C=c2ccccc2=CC1 (stereo not drawn)
inactive: T-47D breast 100% | BT-549 breast 102% | MDA-MB-435 melanoma 113% | SW-620 colon 106% | MCF7 breast 97.9% | HCT-116 colon 111% | HCC-2998 colon 106% | KM12 colon 108%

CCCCCCCCCCCCC1CCC/C=C\CCC(=O)O1 (stereo not drawn)
inactive: T-47D breast 90% | BT-549 breast 112% | MDA-MB-435 melanoma 104% | SW-620 colon 103% | MCF7 breast 95.6% | HCT-116 colon 91.1% | HCC-2998 colon 104% | KM12 colon 110%

COc1ccc(-c2nc(SCCC(C)C)nc(N/N=C(/C)c3ccc(C)cc3)c2C#N)cc1
inactive: T-47D breast 87.1% | BT-549 breast 91% | MDA-MB-435 melanoma 103% | SW-620 colon 95.2% | MCF7 breast 91.4% | HCT-116 colon 93.2% | HCC-2998 colon 99% | KM12 colon 93.5%

COc1cc2nc(-c3ccc(C(F)(F)F)cc3)cc(OCCN3CCC(O)CC3)c2cc1OC
inactive: T-47D breast 74.9% | BT-549 breast 52.3% | MDA-MB-435 melanoma 94.4% | SW-620 colon 91.8% | MCF7 breast 93.1% | HCT-116 colon 55.3% | HCC-2998 colon 77.9% | KM12 colon 86.8%

NC(=O)c1ncn(C2OC(CO)C(O)C2O)n1 (stereo not drawn)
inactive: T-47D breast 84.6% | BT-549 breast 96.8% | MDA-MB-435 melanoma 107% | SW-620 colon 70.9% | MCF7 breast 80.8% | HCT-116 colon 57.5% | HCC-2998 colon 92.8% | KM12 colon 98.3%

COc1ccc(-c2nc(N/N=C/c3ccco3)nc(N3CCOCC3)c2C#N)cc1
inactive: T-47D breast 54.2% | BT-549 breast 78.5% | MDA-MB-435 melanoma 91.7% | SW-620 colon 89.8% | MCF7 breast 35.2% | HCT-116 colon 89.1% | HCC-2998 colon 92.2% | KM12 colon 86.7%

CC1(C)CN(c2cnc(C(=O)Nc3cc(F)cc4cccnc34)cn2)CCN1
inactive: T-47D breast 44.3% | BT-549 breast 90.2% | MDA-MB-435 melanoma 85.9% | SW-620 colon 35.1% | HCT-116 colon 11.4% | HCC-2998 colon 92.2% | KM12 colon 91.7%
active: MCF7 breast 9.21%

O=C(N/N=C/c1cccnc1)c1ccccc1Nc1cccc(C(F)(F)F)c1
inactive: T-47D breast 61.9% | BT-549 breast 80.7% | MDA-MB-435 melanoma 26.2% | SW-620 colon 84.1% | MCF7 breast 91.8% | HCT-116 colon 85.9% | HCC-2998 colon 101% | KM12 colon 88.2%

CCCCCCCCCCCCCCCC(=O)OC[C@@]1(O)C[C@@]23CC[C@@H]4C(C)(C)CCC[C@@]4(C)[C@@H]2CC[C@H]1C3
inactive: T-47D breast 83.5% | BT-549 breast 86.7% | MDA-MB-435 melanoma 107% | SW-620 colon 108% | MCF7 breast 60.5% | HCC-2998 colon 118% | KM12 colon 111%
active: HCT-116 colon -79.1%

CC(=O)c1c[nH]c2ccc(-c3ccnc(Nc4ccc(NC(=O)C5CCCC5)c(CN5CCOCC5)c4)n3)cc12
active: T-47D breast -0.198% | BT-549 breast -7.17% | MDA-MB-435 melanoma -76% | SW-620 colon 0.153% | MCF7 breast -38.1% | HCT-116 colon 0.944% | HCC-2998 colon -31.4% | KM12 colon -64.1%

COc1ccccc1OCC(=O)N1CCCCCC1
inactive: T-47D breast 103% | BT-549 breast 129% | MDA-MB-435 melanoma 101% | SW-620 colon 100% | MCF7 breast 92.8% | HCT-116 colon 123% | HCC-2998 colon 108% | KM12 colon 97.3%

COc1c(Cl)cc(Cl)c2ccc(C=C3C(=O)N(C)C(=O)N(C)C3=O)nc12
inactive: T-47D breast 100% | BT-549 breast 90.4% | MDA-MB-435 melanoma 102% | SW-620 colon 105% | MCF7 breast 94.9% | HCC-2998 colon 101% | KM12 colon 101%
active: HCT-116 colon -46.6%

O=C1C(=O)c2c(nc3ncccn23)-c2ccccc21
active: T-47D breast -48.5% | BT-549 breast -94% | MDA-MB-435 melanoma -93.8% | SW-620 colon -60.6% | MCF7 breast -53.8% | HCT-116 colon -79% | HCC-2998 colon -92.7% | KM12 colon -62.6%

Cc1cc(C)n(Nc2nc3ccccc3[nH]c2=O)c(=O)c1C#N
inactive: T-47D breast 86% | BT-549 breast 106% | MDA-MB-435 melanoma 103% | SW-620 colon 98.5% | MCF7 breast 82.6% | HCT-116 colon 96.1% | KM12 colon 92.9%

Clc1ccc(C2CC(c3cccc(Nc4ccncc4)c3)=NN2c2ccccc2)cc1 (stereo not drawn)
active: BT-549 breast -75.9% | MDA-MB-435 melanoma -46.1% | SW-620 colon -79.8% | MCF7 breast 4.93% | HCT-116 colon -79.6% | KM12 colon -7.31%
inactive: T-47D breast 58.6%

COc1cc(OC)cc(C2C3=C(COC3=O)Nc3cc(OC)ccc32)c1 (stereo not drawn)
inactive: T-47D breast 68.8% | SW-620 colon 26.6% | MCF7 breast 15.7%
active: BT-549 breast -2.09% | MDA-MB-435 melanoma -30% | HCT-116 colon 1.55% | HCC-2998 colon 1.15% | KM12 colon -3.49%

Cc1nn(-c2ccccc2)c(N2CCOCC2)c1/C=N/N=c1\sc2ccccc2n1C
inactive: T-47D breast 51.7% | BT-549 breast 81.5% | MDA-MB-435 melanoma 92.1% | SW-620 colon 82.7% | MCF7 breast 68.5% | HCT-116 colon 49.6% | KM12 colon 81.4%

CC(=O)N1N=C(c2cccc(Nc3ccncc3)c2)CC1c1ccccc1 (stereo not drawn)
active: HCT-116 colon -24.4%
inactive: T-47D breast 80.4% | BT-549 breast 58.2% | MDA-MB-435 melanoma 89.1% | SW-620 colon 93.6% | MCF7 breast 81.3% | HCC-2998 colon 103% | KM12 colon 101%
